# Screens from PubChem BioAssay.
# Dicer processing: inhibitors of Dicer pre-microRNA processing, primary screen, biochemical, cat-ELCCA, chemiluminescence; Endoribonuclease Dicer (Homo sapiens), Q9UPY3; cat-ELCCA pre-miR-21 Dicer processing; active compounds read high; z-score at 25 µM; 47,000 compounds, 6% hits; AID 1347074, 2019; in the data active = z-score above about 3, passing the limit was not always enough;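 note: plate controls were vehicle for no effect and no enzyme for full effect; higher signal means more uncleaved substrate so more Dicer inhibition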
# Numbers without * were called inactive. Shown is part of a subset that was picked to be rich in hits.
SMILES,Dicer processing
Nc1cc(-c2nc3ccccc3[nH]2)n[nH]c1=O,1.1
Cc1ccc(S(=O)(=O)Nc2cc(C)c(O)c(Cl)c2)cc1,0.77
CC(C)Cn1c(=O)oc2ccccc21,-0.3
CCSc1nnc2c(n1)OC(c1ccc(O)c(O)c1)Nc1ccccc1-2 (centres undefined),2.3
O=[N+]([O-])c1ccc(NCc2cccs2)nc1,-0.71
O=c1nc(/C=C/c2ccc(-c3cccc(F)c3)o2)cc(C(F)(F)F)[nH]1,3.1*
CC1=CC(C)(C)N(C(=O)Nc2cccc(Cl)c2)c2ccccc21,1.6
O=c1[nH]cnc2c1cnn2-c1ccccc1,3.6*
CCOC(=O)c1sc(NC(=O)c2ccco2)nc1C,-1.4
CCOCCOC(=O)C1=C(C)NC2=C(C(=O)CC(c3ccccc3)C2)C1c1cccc2ccccc12 (centres undefined),5.2*
N#C/C(=C\NCc1ccccn1)S(=O)(=O)c1ccc(Cl)cc1,-0.88
O=C(CSc1nnnn1-c1ccccc1)Nc1cccc(F)c1,0.09
Cc1cc(C)nc(SCCC(=O)O)n1,3.2*
Cc1onc(-c2ccccc2)c1CSc1n[nH]c(=O)n1Cc1ccco1,-1.5
CC(C)c1ccc(NNC(=O)CCc2ccccc2)cc1,-2
COC(=O)c1ccsc1NC(=O)c1cccs1,-0.03
N#Cc1ccc(Oc2ncc(C(F)(F)F)cc2Cl)cc1,-1.5
Cc1ccc(S(=O)(=O)NCc2ccccc2)cc1-c1nnc2c3ccccc3c(C)nn12,0.62
COc1ccc(C2C(C#N)=C(N)OC3=C2C(=O)CC(C)(C)C3)cc1OCc1ccccc1 (centres undefined),3*
CC1CN(c2ccc(N)cc2C(=O)O)CC(C)O1 (centres undefined),0.91
O=C(CS(=O)(=O)c1ccc(C(F)(F)F)cc1[N+](=O)[O-])Nc1ccc(F)cc1F,-0.38
CCOC(=O)C1CN(c2ccc(C)cc2)CC1=O (centres undefined),-2.7
CC(=O)C(C)(C)OC(=O)NCc1cccs1,-3.2
Cc1cc(C)nc(SCC(=O)c2ccc(O)c(O)c2)n1,3.1*
ONC(=Nc1ccccc1)c1cccc(Cl)c1,-1.7
SMILES,Dicer processing
CC(C)NC(=O)C(=O)NCC1CCCO1 (centres undefined),0.7
NC(=O)c1c(C(F)(F)F)cccc1C(F)(F)F,-0.98
COCCCNC(=S)NNC(=O)c1ccc(C(F)(F)F)cc1,-4.6
CCCCNc1ncnc2c1sc1nc(N3CCCC3)c3c(c12)CC(C)(C)OC3,-0.26
CCOC(=O)Oc1ccc2c(=O)c(Oc3cc(C)cc(C)c3)coc2c1,0.12
Cc1nn2c(N)cc(-c3ccccc3)nc2c1-c1ccccc1,3.8*
COc1ccc(C2CC(C(F)(F)F)n3ncc(C(=O)O)c3N2)cc1OC (centres undefined),0.76
COC(=O)c1ccc(NC(=O)CSc2nc(SC)ns2)cc1,-0.69
O=c1[nH]nc(SCCS(=O)(=O)c2ccc(Cl)cc2Cl)n1-c1ccc2c(c1)OCCO2,-3.8
Cc1cc(Cl)ccc1NC(c1ccccn1)c1ccc2cccnc2c1O (centres undefined),9.1*
CN1c2ccsc2C(=O)/C(=N\Nc2cccc(C(F)(F)F)c2)S1(=O)=O,-0.36
O=C(/C=C/Nc1ccc(C(F)(F)F)cc1)c1ccc(F)cc1,2.4
NC(=O)NS(=O)(=O)c1ccc(N)cc1,1
C/C(=N\Nc1nc2c(c(=O)n(C)c(=O)n2C)n1C)c1cccs1,1.6
Cc1ccc(S(=O)(=O)Nc2cc(Cl)c3oc4c(c3c2)C(=O)CCC4)c(C)c1,3.1*
O=C(NCC1CC1)Nc1ccc2c(c1)CCO2,1
O=C(O)c1cnn2c1NC(c1ccccc1)CC2C(F)(F)F (centres undefined),3.1*
CCCC1C(C#N)=C(N)Oc2n[nH]c(CC(=O)OCC)c21 (centres undefined),-3.5
CCN1C(=O)C2(/C(=C(/O)c3ccc(C)cc3)C(=O)C(=O)N2CCOC)c2ccccc21 (centres undefined),2.5
COc1ccc(N(C2C=CS(=O)(=O)C2)S(=O)(=O)c2ccc(C)cc2)cc1 (centres undefined),0.17
CCOC(=O)Cn1c(=O)n(CC(=O)OCC)c2ccccc21,-1.1
COc1ccc(C(=O)CC2(O)C(=O)N(CCc3ccccc3)c3ccc(Br)cc32)cc1 (centres undefined),-0.4
C(=C\c1ccc2c(c1)OCO2)/C1=NN(c2ccccc2)C(c2ccc3c(c2)OCO3)C1 (centres undefined),0.21
Fc1ccc(C2Nc3cccc4cccc(c34)N2)cc1,-0.77
CC(C)c1ccc(NC(=O)CSc2ncc(-c3ccc(Cl)cc3)o2)cc1,-0.25
SMILES,Dicer processing
CC1CCN(C(=O)c2cc3n(n2)C(C(F)(F)F)CC(c2ccc(Br)cc2)N3)CC1 (centres undefined),5.4*
Cn1c2c(c3ccccc31)/C(=N/O)CCC2,3.9*
O=C(c1ccc(F)c(Cl)c1)c1ccc(F)c(Cl)c1,0.3
CCOC(=O)Cn1c2ccccc2n2nc(C)c(=O)nc12,-0.56
O=C(c1nn2c(C(F)(F)F)cc(-c3ccccc3)nc2c1Cl)N1CCOCC1,-0.1
Cc1onc(-c2c(Cl)cccc2Cl)c1NC(=O)NC(=O)c1c(Cl)cccc1Cl,0.74
O=C(c1ccco1)c1cn(CCOc2ccc(F)cc2)c2ccccc12,1.6
CCSc1nnc2c(n1)OC(c1ccc(O)c(OC)c1)Nc1ccccc1-2 (centres undefined),1.3
Cc1cccc(Cl)c1NC(=S)Nc1c(C)cccc1Cl,0.44
Clc1ccc(Cc2nc(-c3ccccc3)cs2)cc1,-0.36
Cc1ccc(-c2nc(-c3ccc(OCC(F)(F)F)nc3)no2)cc1,-1.4
C#CCSc1ncc(-c2ccc(Cl)cc2)n1C,-2.4
c1coc(CNc2nc3ccccc3n2CCN2CCOCC2)c1,5.1*
COc1ccc(OCCN)cc1,-0.31
CSc1nsc(SCC(=O)N2CCCc3ccccc32)n1,-1.6
COc1nc(C)nc(NC(=O)Nc2sc(=S)n(C)c2C)n1,-0.05
CCn1c2ccccc2c2cc(NC(=O)C(=O)NCC3CCCO3)ccc21 (centres undefined),1.8
COc1ccc(Cl)cc1NS(=O)(=O)c1ccc(F)cc1,1.6
O=C(NC(=S)NN1CCCCC1)c1csc([N+](=O)[O-])c1,2.2
O=c1[nH]c(-c2ccccn2)nc2c1CSCC2,-1.1
O=S(=O)(c1cccc(C(F)(F)F)c1)N1CN2CN(C1)CN(S(=O)(=O)c1cccc(C(F)(F)F)c1)C2,0.29
C=CCn1c(=S)sc2c(SCC(=O)Nc3nccs3)ncnc21,0.09
Cc1cccc(Cl)c1NC(=O)CC#N,3.9*
CC1(C)CC(=O)C=C(SCCS(=O)(=O)c2ccc(Cl)cc2)S1,1.1
Nc1nc2c(c(=O)[nH]1)C(c1ccc3c(c1)OCO3)CC(=O)N2 (centres undefined),3.5
SMILES,Dicer processing
CC(C)(C)c1ccc(C2=NNC(SCC(=O)c3ccc(Cl)cc3)=NN2)cc1,-0.55
COc1ccc(O)c(C(=O)CC(=O)c2ccc(F)cc2)c1,-0.32
O=C1CC(c2ccccc2F)Cc2nc(N3CCN(c4ccccc4)CC3)ncc21 (centres undefined),-1.4
CCCOC(=O)C1=C(C)NC2=C(C(=O)CC(c3ccccc3)C2)C1c1ccc(C)cc1 (centres undefined),1.1
O=c1cc(-c2ccccc2)nc2c(-c3ccccc3)c(C(F)(F)F)[nH]n12,4*
O=C(O)c1cccc2c1NC(c1ccc(F)cc1)C1C3CCC(C3)C21 (centres undefined),-0.35
CCSc1ncc(-c2nnnn2-c2ccccc2)c(-c2ccccc2)n1,-0.02
CN(C)c1ccc(NC2CC(=O)N(c3ccc(N4CCOCC4)cc3)C2=O)cc1 (centres undefined),-1.2
CCOC(=O)C1=C(CC(=O)Nc2ccc(OC)cc2)C(=O)N(c2ccc(F)cc2)C1C (centres undefined),-0.32
Cc1ccc(Cn2c(OCCN(C)C)nc3c2c(=O)n(C)c(=O)n3C)cc1,-0.65
Cc1ccccc1-c1n[nH]c(=S)o1,-1.2
CSc1ssc(=Nc2ccc(F)c(F)c2)c1-c1ccccc1,3.6*
C=CCSc1ncnc2c1sc1nc(C)cc(C)c12,3.1*
